hgDAF-12 ag = H. glycines DAF-12 receptor agonists, primary screen, cell-based, luminescence, HEK293, GAL4 fusion, UAS-luciferase. Nuclear hormone receptor DAF-12 (Heterodera glycines), GAL4 fusion. HEK293 GAL4-hgDAF12 UAS-luciferase reporter, agonist luminescence; normalized to butyrate control. activation, % at 6.8 µM. hit rate 1.8% among 370,000. AID 687014, 2013;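 active means activation above a cutoff set at the mean of all screened compounds plus 3 SD, cut at about 10% in these data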;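 further: 0% = DMSO wells and 100% = sodium butyrate wells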
DAX1 inh-1 = DAX1 (NR0B1) inhibitors on StAR promoter, primary screen, cell-based, luminescence, SF-1 (NR5A1), full-length DAX-1; AID 652010, 2013; HEK293T StAR-luciferase reporter, SF-1/DAX-1 repression relief; hit rate 1.1% among 370,000; inhibition, % at 6.8 µM;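 active means inhibition above the mean over all tested compounds plus 3 SD, cut at about 3.6% in these data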;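 further: 0% = DAX-1 cells with DMSO and 100% = cells lacking DAX-1 with DMSO; higher inhibition means more luminescence from relief of DAX-1 repression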
DAX1 inh-2 = DAX1 (NR0B1) inhibitors, primary screen, cell-based, HEK293, Gal4-DAX1, luciferase luminescence; HEK293 Gal4-DAX1 luciferase reporter; inhibition, % at 6.75 µM; hit rate 0.99% among 340,000; AID 504766, 2011;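 active means inhibition above the mean over all tested compounds plus 3 SD, cut at about 4.2% in these data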;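 further: 0% = DAX1-transfected cells with DMSO and 100% = empty-vector control cells with DMSO; inhibition shows as a rise in luminescence from relieved DAX1 repression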
Target sequence (P51843 207-470 limits assumed): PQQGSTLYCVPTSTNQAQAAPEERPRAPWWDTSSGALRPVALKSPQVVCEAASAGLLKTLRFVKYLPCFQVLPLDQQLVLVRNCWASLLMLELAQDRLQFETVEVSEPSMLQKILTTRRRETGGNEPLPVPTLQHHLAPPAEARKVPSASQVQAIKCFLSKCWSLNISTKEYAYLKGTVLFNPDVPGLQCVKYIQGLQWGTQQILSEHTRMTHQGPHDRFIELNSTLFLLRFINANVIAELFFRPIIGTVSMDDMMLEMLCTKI
ssDAF-12 act = S. stercoralis DAF-12 nuclear receptor activators, primary screen, cell-based, luminescence, HEK293, GRIP1 co-expression, lit1-tk-luc. HEK293 ssDAF-12/GRIP1 lit1-tk-luc reporter; % of 3 µM dafachronic acid response. activation, % at 6.8 µM. hit rate 1% among 370,000. AID 652126, 2013;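 active means activation above the mean over all tested compounds plus 3 SD, cut at about 0.9% in these data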;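 further: 0% = DMSO-only wells and 100% = 3 µM delta7-dafachronic acid wells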
hcDAF12 agonist = H. contortus DAF-12 nuclear receptor activators, primary screen, cell-based, luminescence, HEK293, lit1-tk-luc reporter; HEK293 hcDAF-12 lit1-tk-luc reporter; 0% DMSO, 100% Δ7-dafachronic acid; activation, % at 6.8 µM; hit rate 1.4% among 370,000;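 active means activation above the mean of all tested compounds plus 3 SD, cut at about 5.5% in these data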;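 further: 100% = response to 3 µM Δ7-dafachronic acid high control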
SMARCA2 activ = SMARCA2 (BRM) function activators, primary screen, cell-based, luminescence, high throughput | activation, % at 9.1 µM | AID 652017, 2013 | MG213 cells, MMTV-luciferase reporter, dexamethasone, overnight | hit rate 1% among 370,000; in the data active means activation above about 7.8%;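 further: 0% = vehicle wells and 100% = reference activator wells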
LXRb hcDAF ctr = LXR agonists, Gal4 luciferase reporter, confirmation, counter-screen for hcDAF-12 agonist project, cell-based, luminescence, HEK293, H. contortus campaign. shares compounds with hcDAF12 agonist. activation, % at 6.8 µM. HEK293 Gal4-LXR tk-luc reporter, 24 h; normalized: DMSO 0%, positive control 100%. 3,400 tested, under 10 active;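 active means mean percent activation of the reporter above a cutoff set as the average over tested compounds plus their standard deviation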
hcDAF12 conf = H. contortus DAF-12 receptor agonists, confirmation, cell-based, luminescence, HEK293, lit1-tk-luc, triplicate. shares compounds with hcDAF12 agonist. HEK293 hcDAF-12 lit1-tk-luc reporter; % of Δ7-dafachronic acid response. activation, % at 6.8 µM. hit rate 61% among 3,400. AID 743032, 2013;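 active means mean activation across triplicate tests above the threshold derived from the earlier primary screen, cut at about 5.5% in these data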;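 further: 0% = DMSO only wells and 100% = 3 µM Δ7-dafachronic acid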
hgDAF12 ag = H. glycines DAF-12 receptor agonists, confirmation, cell-based, luminescence, HEK293, GAL4-LBD fusion; hit rate 80% among 3,300; AID 743050, 2013; shares compounds with hgDAF-12 ag; HEK293 GAL4-hgDAF12 luciferase reporter, agonist mode; percent of butyrate response; activation, % at 6.8 µM;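 active means mean activation over triplicate wells above the hit cutoff derived from the earlier primary screen, cut at about 11% in these data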;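 further: 0% = DMSO low control and 100% = 2 mM sodium butyrate high control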
LXR ag 2 = LXR agonists, Gal4 luciferase reporter, confirmation, counter-screen for hgDAF-12 agonist project, cell-based, luminescence, HEK293, H. glycines campaign; activation, % at 6.8 µM; 3,300 tested, under 10 active; shares compounds with hgDAF-12 ag; 24 h;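 active means mean activation of the triplicate above a set limit carried over from the primary screen, none filed active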
* hit, by the source's call; · = no result given. A selection: hits, their analogues and other compounds. The true share with any hit is near 4.8%.

SMILES | hgDAF-12 ag | DAX1 inh-1 | DAX1 inh-2 | ssDAF-12 act | hcDAF12 agonist | SMARCA2 activ | LXRb hcDAF ctr | hcDAF12 conf | hgDAF12 ag | LXR ag 2
COc1cccc(S(=O)(=O)N(C)C[C@H]2OCc3cnnn3CCCC(=O)N([C@@H](C)CO)C[C@H]2C)c1 | 0.4 | 0.7 | 1.1 | -0.7 | -0.1 | -2.0 | · | · | · | ·
O=C(N/N=C/c1c[nH]c2ccccc12)c1ccc2c(c1)OCCO2 | 18.4* | 1.3 | 3.1 | 1.7* | 13.1* | 0.0 | 1.2 | 7.0* | 23.5* | 0.9
COc1cc(-c2cc3nc(NCc4cccs4)ccn3n2)cc(OC)c1OC | -2.8 | -0.8 | · | -2.0 | -3.2 | -1.2 | · | · | · | ·
Cn1c(NC(=O)c2ccc(F)cc2)nc2ccccc21 | 19.0* | 1.9 | 1.7 | 1.9* | 13.9* | 2.8 | 1.5 | 14.5* | 21.2* | 1.0
N=c1n(N)c2ccccc2n1CC(=O)c1ccc(Br)cc1 | 15.1* | 2.5 | 3.5 | 0.6 | 8.1* | 6.7 | 0.6 | 5.3 | 13.5* | 0.5
COc1ccccc1NCc1nc2ccccc2n1C | 15.7* | · | · | 1.3* | 10.7* | · | 0.8 | 8.7* | 17.5* | 0.7
Cc1ccc(C=Nc2ccccc2C(=O)Nc2ccccc2)cc1 | -1.3 | -0.5 | -0.1 | -1.1 | -0.4 | 4.7 | · | · | · | ·
Cc1ccc(CN2C(=O)CCC2C(=O)N2CCN(c3ccccc3)CC2)cc1 (stereo not given) | 0.9 | -0.3 | -0.9 | -2.2 | 0.5 | 1.0 | · | · | · | ·
c1ccc(SCc2nc3ccccc3s2)nc1 | 13.6* | 2.4 | 3.0 | 4.5* | 15.2* | 6.3 | 0.9 | 7.8* | 16.3* | 0.8
COc1cccc(C(=O)Cn2c(=N)n(C)c3ccccc32)c1 | 17.3* | 3.5 | -0.9 | 3.2* | 18.0* | 5.3 | 2.1 | 17.2* | 19.6* | 1.1
CN1N=C(C(=O)N2CCc3c([nH]c4ccccc34)C2c2c(F)cccc2Cl)CCC1=O (stereo not given) | 15.5* | 2.4 | 5.3* | 0.8 | 6.7* | 3.7 | -0.1 | 6.7* | 6.9 | 0.1
Cc1cccc(-c2nnc(SCC(=O)C(C)(C)C)n2C)c1 | 1.8 | -0.3 | -0.1 | -0.8 | -1.2 | 0.7 | · | · | · | ·
N=C1N(/N=C/c2ccccc2)C(=Nc2ccccc2)C(=S)N1c1ccccc1 | 3.2 | 1.0 | -0.5 | -1.1 | 0.6 | -2.8 | · | · | · | ·
Cc1sc(NC(=O)c2ccco2)nc1-c1ccccc1 | 14.4* | 2.6 | 3.9 | 0.6 | 7.8* | 5.6 | 1.4 | 7.9* | 18.0* | 0.8
CSc1ccccc1OCc1cc(C(=O)N2CCN(C)C(c3ccccc3)C2)no1 (stereo not given) | 4.2 | 0.1 | 0.8 | -1.1 | 3.9 | 2.6 | · | · | · | ·
